In PubChem BioAssay AID624255 (Broad Institute, 2012):
Hit rate of the full screen: of about 77,000 compounds, about 4,600 (6%) were called active. Roughly 1% stayed inconclusive and do not appear here. The sample as a whole holds a higher share of actives than the screen did. A number with no mark means an inactive call.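 The calls were made as follows: active = mean inhibition above about 93%, with at least 55% of replicates each passing it (limit read from the data, passing the limit was not always enough); inconclusive = only one of those two conditions holds; inactive = neither condition holds.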

test: T. cruzi intracellular proliferation inhibitors, primary screen, cell-based, beta-gal Tulahuen parasites, NIH3T3 host, luminescence (AID 624255); conditions: T. cruzi beta-gal in NIH3T3, GalScreen luminescence, 90 h; at 8.34 µM; active compounds read high

| Compound | inhibition |
| --- | --- |
| O=C([C@H]1[C@H](CO)[C@H]2Cn3c(ccc(C4=CCCCC4)c3=O)[C@@H]1N2)N1CCCCC1 | 60.4% |
| C[C@H]1CN([C@@H](C)CO)C(=O)c2cc(NC(=O)Nc3ccc4c(c3)OCO4)ccc2O[C@@H]1CN(C)Cc1ccc(Oc2ccccc2)cc1 | 119% (active) |
| COc1cccc(NC(=O)C[C@H]2CC[C@@H]3[C@H](COc4ccc(NC(C)=O)cc4C(=O)N3C)O2)c1 | -37.9% |
| O=C(CN1CCOCC1)N1CCCCN2[C@H](C1)[C@H](c1ccc(-c3ccccc3F)cc1)[C@@H]2CO | 26.1% |
| COc1ccccc1C#Cc1ccc([C@@H]2[C@@H](CO)N(C(=O)C3CC3)[C@H]2C#N)cc1 | 88.6% |
| C[C@@H]1CN([C@@H](C)CO)S(=O)(=O)c2ccc(C#Cc3cccnc3)cc2O[C@@H]1CN(C)C | -8.96% |
| C[C@H](CO)N1C[C@H](C)[C@H](CN(C)Cc2cccnc2)Oc2cc(C#CC3CCCC3)ccc2S1(=O)=O | 97.8% (active) |
| CO[C@H]1CN(C)C(=O)c2ccc(NC(C)=O)cc2OC[C@H](C)N(CC2CC2)C[C@@H]1C | 5.22% |
| CCNC(=O)C[C@@H]1CC[C@@H]2[C@@H](COc3ccc(NC(=O)Nc4ccccc4F)cc3C(=O)N2C)O1 | 19.6% |
| C[C@@H]1CN([C@H](C)CO)C(=O)c2cc(NC(=O)Nc3ccc(C(F)(F)F)cc3)ccc2O[C@@H](C)CCCCO[C@@H]1CN(C)Cc1ccc(C(F)(F)F)cc1 | 86.3% |
| O=C(C[C@@H]1CC[C@@H]2[C@H](COC[C@@H](O)CN2Cc2ccccc2)O1)NCCc1ccccc1 | 13.4% |
| CN1[C@@H]2CN(C(=O)c3ccc(F)cc3)c3ccccc3[C@@H]2[C@@H]1CO | -2.39% |
| C[C@@H]1CN([C@H](C)CO)C(=O)c2cc(NC(=O)Nc3ccccc3)ccc2O[C@H]1CN(C)Cc1ccc(Cl)c(Cl)c1 | -217% |
| O=C(CC1CC1)N1CC[C@@H]2[C@H](CO)Nc3ccc(-c4ccc(F)cc4)cc3[C@@H]21 | 89.6% |
| C[C@H](O)C#Cc1ccc([C@H]2[C@H]3CN(S(=O)(=O)Cc4ccccc4)CCCCN3[C@H]2CO)cc1 | 110% (active) |
| O=C(c1ccc(F)cc1)N1CCCCN2[C@@H](CO)[C@H](c3ccc(-c4ccccc4)cc3)[C@@H]2C1 | 61.8% |
| C[C@H]1CN([C@@H](C)CO)S(=O)(=O)c2ccc(C#Cc3ccccc3)cc2O[C@H]1CN(C)S(=O)(=O)c1cn(C)cn1 | 27.9% |
| C[C@@H]1CN([C@H](C)CO)S(=O)(=O)c2ccc(C3=CCCC3)cc2O[C@H]1CN(C)Cc1ccccc1F | 118% (active) |
| Cc1ccc(S(=O)(=O)Nc2ccc3c(c2)CC(=O)N([C@H](C)CO)C[C@@H](C)[C@H](CN(C)S(=O)(=O)c2c(C)noc2C)O3)cc1 | -10.8% |
| COc1ccc(-c2cnc3c(c2)C(=O)N([C@H](C)CO)C[C@H](C)[C@H](CN(C)S(=O)(=O)c2ccccc2)O3)cc1 | 37.7% |
| C[C@H](CO)N1C[C@H](C)[C@H](CN(C)Cc2ccc(Cl)c(Cl)c2)OCCCC[C@H](C)Oc2ccc(NC(=O)NC3CCCCC3)cc2C1=O | 86.3% |

| Compound | inhibition |
| --- | --- |
| COc1ccc(S(=O)(=O)N2CCCCN3[C@H](CO)[C@@H](c4ccc(C#CC(C)C)cc4)[C@H]3C2)cc1 | 106% (active) |
| COc1cccc(S(=O)(=O)N2C[C@@H](O)COC[C@H]3O[C@H](CC(=O)N4CCCCC4)CC[C@@H]32)c1 | 25.3% |
| C[C@@H]1CN([C@@H](C)CO)C(=O)c2cc(-c3cncnc3)cnc2O[C@@H]1CN(C)C(=O)c1ccccc1F | 92.3% |
| Cc1ccc(S(=O)(=O)Nc2ccc3c(c2)C(=O)N([C@H](C)CO)C[C@@H](C)[C@@H](CN(C)C(=O)CCC(F)(F)F)OCCCC[C@@H](C)O3)cc1 | 47.6% |
| Cc1ccc(S(=O)(=O)N(C)C[C@@H]2OCCCC[C@@H](C)Oc3ccc(NS(=O)(=O)c4ccc(F)cc4)cc3C(=O)N([C@H](C)CO)C[C@H]2C)cc1 | 110% (active) |
| O=C(C[C@@H]1CC[C@H]2[C@@H](COC[C@H](O)CN2S(=O)(=O)c2ccc(F)cc2)O1)N[C@H]1CCN(Cc2ccccc2)C1 | 67.7% |
| C[C@@H]1CN([C@H](C)CO)C(=O)c2cc(NC(=O)Nc3cccc4ccccc34)ccc2O[C@@H](C)CCCCO[C@H]1CN(C)S(=O)(=O)c1cccs1 | 23.5% |
| CC(C)NC(=O)Nc1ccc2c(c1)C(=O)N([C@@H](C)CO)C[C@H](C)[C@H](CN(C)C(=O)Nc1ccc(F)cc1)OCCCC[C@@H](C)O2 | 10.6% |
| COc1ccc(NC(=O)Nc2ccc3c(c2)C(=O)N([C@H](C)CO)C[C@H](C)[C@H](CN(C)Cc2ccncc2)OCCCC[C@H](C)O3)cc1 | 97.9% |
| COCC(=O)Nc1ccc2c(c1)C(=O)N(C)C[C@@H](OC)[C@H](C)CN(C(=O)CC1CC1)[C@H](C)CO2 | 34.9% |
| C[C@@H](O)C#Cc1ccc([C@@H]2[C@H]3CN(C(=O)c4ccc5c(c4)OCO5)CCCCN3[C@H]2CO)cc1 | 71.8% |
| C[C@H](NC(=O)C[C@H]1CC[C@H]2[C@@H](COC[C@H](O)CN2C(=O)Nc2cc(Cl)cc(Cl)c2)O1)c1ccccc1 | 20.2% |
| Cc1noc(C)c1NC(=O)Nc1ccc2c(c1)C(=O)N([C@H](C)CO)C[C@@H](C)[C@H](CN(C)C(=O)Nc1cccc3ccccc13)OCCCC[C@@H](C)O2 | 80.3% |
| CC(C)(C)[S@](=O)N1Cc2cc(C(=O)N3CCCCC3)nc(-c3cccc(-c4ccccc4F)c3)c2[C@@H]1CCO | 23.3% |
| O=C(C[C@H]1CC[C@H]2[C@@H](COC[C@H](O)CN2C(=O)c2ccccc2F)O1)NCc1ccccc1 | -22.2% |
| CC(=O)N(C)C[C@H]1Oc2cc(C#CCN(C)C)ccc2S(=O)(=O)N([C@H](C)CO)C[C@H]1C | 56.9% |
| COc1ccccc1-c1ccc2c(c1)[C@H]1[C@H](CCN1S(=O)(=O)c1ccccc1)[C@@H](CO)N2 | 77.3% |
| COCC(=O)N1C[C@@H](C)[C@H](OC)CN(C)C(=O)c2cc(NC(=O)c3cc(C)on3)ccc2OC[C@@H]1C | 60.6% |
| C[C@@H](NC(=O)C[C@@H]1C[C@H]2c3cc(NC(=O)C4CCC4)ccc3O[C@H]2[C@@H](CO)O1)c1ccccc1 | -32.2% |
| COc1ccc(S(=O)(=O)Nc2ccc3c(c2)C(=O)N([C@@H](C)CO)C[C@H](C)[C@H](CN(C)Cc2ccc(C(F)(F)F)cc2)OCCCC[C@@H](C)O3)cc1 | 63.1% |
| CN1c2ccc(-c3ccc(C#N)cc3)cc2[C@@H]2[C@@H](CCN2S(=O)(=O)c2cccc(F)c2)[C@@H]1CO | 72.5% |

| Compound | inhibition |
| --- | --- |
| CCC(=O)N(C)C[C@H]1Oc2cc(C#CC3CC3)ccc2S(=O)(=O)N([C@H](C)CO)C[C@H]1C | -39.9% |
| C[C@H]1CN([C@@H](C)CO)S(=O)(=O)c2ccc(C#CCN(C)C)cc2O[C@@H]1CN(C)Cc1ccc(F)cc1 | 115% (active) |
| C[C@@H]1CN([C@@H](C)CO)S(=O)(=O)c2ccc(-c3cncnc3)cc2O[C@@H]1CN(C)C(=O)C1CC1 | 21.1% |
| N#C[C@@H]1[C@@H](c2ccccc2)[C@@H](CO)N1C(=O)c1cc(Cl)cc(Cl)c1 | 90.7% |
| COCC(=O)N1CCCCN2[C@H](CO)[C@H](c3ccc(-c4ccc(OC)cc4)cc3)[C@H]2C1 | 46.5% |
| CCNC(=O)[C@@H]1[C@@H](CO)[C@@H]2Cn3c(ccc(-c4ccncc4)c3=O)[C@@H]2N1Cc1cc(F)ccc1F | 80.1% |
| C[C@@H]1CN([C@H](C)CO)S(=O)(=O)c2ccc(C3=CCCC3)cc2O[C@@H]1CN(C)C(=O)C1CCC1 | 52.9% |
| Cc1ccc(S(=O)(=O)N(C)C[C@H]2OCc3ccccc3-c3ccccc3C(=O)N([C@@H](C)CO)C[C@@H]2C)cc1 | 81.8% |
| C[C@@H]1CCCCO[C@@H](CN(C)C(=O)Cc2ccccc2)[C@@H](C)CN([C@@H](C)CO)C(=O)c2cc(NC(=O)c3ccccc3)ccc2O1 | 60.5% |
| C[C@@H]1CN([C@@H](C)CO)S(=O)(=O)c2ccc(C#Cc3ccncc3)cc2O[C@@H]1CN(C)S(=O)(=O)c1ccccc1 | 11.5% |
| Cc1ccc(-c2ccc([C@H]3[C@H](CO)N4CCCCN(Cc5cncnc5)C[C@@H]34)cc2)cc1 | 96% (active) |
| Cc1noc(C)c1NC(=O)N(C)C[C@H]1OCCCC[C@H](C)Oc2ccc(NC(=O)Nc3ccccc3)cc2C(=O)N([C@H](C)CO)C[C@@H]1C | -11.2% |
| O=C(c1cccc(F)c1)N1CC[C@@H]2[C@@H](CO)Nc3ccc(C#Cc4cccc(F)c4)cc3[C@@H]21 | 110% (active) |
| N#Cc1cccc(-c2ccc([C@H]3[C@H](CO)N4CCCCN(C(=O)Nc5cccc(F)c5)C[C@@H]34)cc2)c1 | 105% (active) |
| C[C@@H]1CN([C@H](C)CO)S(=O)(=O)c2ccc(-c3ccncc3)cc2O[C@@H]1CN(C)C(=O)Nc1ccc(C(F)(F)F)cc1 | 82.6% |
| O=C(C[C@@H]1C[C@@H]2c3cc(NC(=O)Nc4ccc(C(F)(F)F)cc4)ccc3O[C@@H]2[C@@H](CO)O1)NCCc1ccccc1 | 93.5% |
| C[C@H](O)C#Cc1ccc2c(c1)O[C@@H](CN(C)C(=O)C1CC1)[C@H](C)CN([C@H](C)CO)S2(=O)=O | -20.8% |
| O=C(Cc1ccccn1)NCC[C@H]1CC[C@H](NS(=O)(=O)c2ccccc2)[C@@H](CO)O1 | 44.9% |
| C[C@@H]1CN([C@H](C)CO)C(=O)c2cc(NS(=O)(=O)c3ccc(Cl)cc3)ccc2O[C@@H](C)CCCCO[C@H]1CN(C)Cc1ccccc1 | 112% (active) |
